Source: PubChem (National Center for Advancing Translational Sciences (NCATS))
SmPrx2 inh: blocks S. mansoni peroxiredoxin 2 enzymatic activity; S. mansoni Prx2 activity coupled to TGR/GSH (TGR is thioredoxin glutathione reductase), NADPH fluorescence loss, qHTS; Potency, µM; 65,000 compounds, 0.07% hits
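Prx2 activity was followed as the loss of NADPH fluorescence (ex 365/em 450 nm), read every 30 sec for 8 min after H2O2 start. The enzyme mix (50 nM Prx2, 25 nM TGR, GSH, NADPH; pH 7.4 phosphate buffer) was incubated with compound for 15 min at room temperature first.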
LT uptake inh: inhibitors of anthrax lethal toxin internalization; Cells, anthrax lethal toxin internalization, FRET ratio (460/530); Potency, µM (series often up to 40 µM), for inactives: at the top dose activity change, negative = inhibition, hits mostly inhibitors; 70,000 compounds, 0.67% hits; further: on the % scale 0 is the no-effect control and ±100 the full control effect; nearly all actives have a fitted effect of over 50% in size
AmpC det inh: inhibitors of E. coli AmpC beta-lactamase with detergent; P00811; purified AmpC, nitrocefin hydrolysis with detergent; Potency, µM (top dose mostly 28.7 µM), inactives show at the top dose activity change, negative = inhibition; 71,000 compounds, 0.09% hits; active means well fitted curve in the direction sought with a large enough effect; inconclusive means small, poorly fitted or top-dose-only effect; further: on the % scale 0 is the no-effect control and ±100 the full control effect
Target sequence (P00811 whole entry, looked up): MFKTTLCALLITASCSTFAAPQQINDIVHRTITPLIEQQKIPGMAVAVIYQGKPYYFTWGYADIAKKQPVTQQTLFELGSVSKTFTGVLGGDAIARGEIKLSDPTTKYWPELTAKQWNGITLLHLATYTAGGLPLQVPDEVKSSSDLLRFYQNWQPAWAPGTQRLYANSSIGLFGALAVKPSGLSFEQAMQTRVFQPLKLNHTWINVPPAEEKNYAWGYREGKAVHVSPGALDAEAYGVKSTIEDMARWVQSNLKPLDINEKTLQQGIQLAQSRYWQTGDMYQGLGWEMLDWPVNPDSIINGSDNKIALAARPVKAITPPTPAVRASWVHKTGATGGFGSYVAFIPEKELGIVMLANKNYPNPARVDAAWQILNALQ
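E. coli AmpC (5.3 nM) in 20 mM phosphate pH 7.0 with 0.01% Triton X-100, preincubated 15 min RT with compound; nitrocefin (2 uL of 800 uM stock) hydrolysis followed by 480 nm absorbance every 20 s over 4 min.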
AmpC inh no det: blocks E. coli AmpC beta-lactamase in absence of detergent | Potency, µM (highest dose often 28.7 µM), without a hit: at the highest dose activity change, negative = inhibition | 71,000 compounds, 1.8% hits | P00811 | AmpC nitrocefin hydrolysis, absorbance 480 nm, no detergent; further: % of control where 0% means no effect
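Enzyme, pH 7.0 phosphate. Compound titrations were pre-incubated with AmpC for 15 min at room temperature before nitrocefin (stock 800 uM) addition; product formation was recorded at 480 nm every 20 s for 4 min.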
Starred values were filed as active, the others as inactive; [ ] = another dose, or the depositor's remark. In the library only some 2.4% were active in any assay of this set; here they are far more common. Unless noted, the call rests on the fitted dose curve. Potency means the concentration at half of the fitted maximal effect.

O=C1c2cc([N+](=O)[O-])ccc2-c2ccc3c4ccc5c6c(ccc(c7ccc1c2c73)c64)C(=O)c1cc([N+](=O)[O-])ccc1-5 was read as SmPrx2 inh >57, LT uptake inh -2%[8 µM], AmpC det inh -11%[5.75 µM] and AmpC inh no det 2.5µM*.
Screening CN(C)c1oc(-c2ccccc2Cl)nc1S(=O)(=O)c1ccccc1 returned SmPrx2 inh >57, LT uptake inh -22%, AmpC det inh 11% and AmpC inh no det 4µM*[single pt active].
For COc1ccc(OC)c(CCNC(=O)CC2Oc3ccccc3NC2=O)c1 (stereo not drawn) the results were SmPrx2 inh >57, LT uptake inh -7%, AmpC det inh 10% and AmpC inh no det 14%.
For O=C(CC1Nc2ccccc2NC1=O)NCCCN1CCCCCC1 (stereo not drawn) the results were SmPrx2 inh >57, LT uptake inh 11%, AmpC det inh -1% and AmpC inh no det 0%.
CCOc1ccc(OCC)c(NC(=O)C2CCCN(S(=O)(=O)c3c(C)n[nH]c3C)C2)c1 (stereo not drawn) was read as SmPrx2 inh >57, LT uptake inh 20%, AmpC det inh 13% and AmpC inh no det 96%.
For Cc1cc(Cl)ccc1OCC(=O)Nc1ccccc1N1CCOCC1 the results were SmPrx2 inh >57, LT uptake inh 16µM*, AmpC det inh -3% and AmpC inh no det 8%.
Screening Cc1nnc(NC(=O)CCCCCN2C(=O)C3C4C=CC(C4)C3C2=O)s1 (stereo not drawn) returned LT uptake inh 1%, AmpC det inh 8% and AmpC inh no det 4µM*[single pt active].
`CC(CN1CCCCC1)OC(=O)c1ccc2c(c1)OCO2` (stereo not drawn) gave SmPrx2 inh >57, LT uptake inh -3%, AmpC det inh -1% and AmpC inh no det -10%.
Screening CCn1cc(C(=O)O)c(=O)c2cc(S(=O)(=O)N(C)C)ccc21 returned SmPrx2 inh >57, LT uptake inh -9%, AmpC det inh 9% and AmpC inh no det 0%.
Screening O=C(Nc1ccc2oc(-c3ccccc3F)nc2c1)c1ccc2c(c1)OCCO2 returned SmPrx2 inh >57, LT uptake inh 10µM*, AmpC det inh -3% and AmpC inh no det 34%.
For COc1ccc(CCNC(=O)Cn2c(=O)oc3ccccc32)cc1OC the results were SmPrx2 inh >57, LT uptake inh -2%, AmpC det inh 9% and AmpC inh no det 7%.
CC1=C(C(=O)OC(C)C)C(c2ccccn2)n2ncnc2N1 (stereo not drawn) was read as SmPrx2 inh >57, LT uptake inh 14%, AmpC det inh 14% and AmpC inh no det 4µM*[single pt active].
`Cc1ccccc1NC(=O)c1ocnc1C` gave SmPrx2 inh >57, LT uptake inh 6%, AmpC det inh 13% and AmpC inh no det 4µM*[single pt active].
`NC(=O)c1cccc(S(=O)(=O)N2CC(c3ccccc3)CC2=O)c1` (stereo not drawn) gave SmPrx2 inh >57, LT uptake inh -13%, AmpC det inh 14% and AmpC inh no det 4µM*[single pt active].
For CC(C)C(NS(=O)(=O)c1ccc2c(c1)oc(=O)n2C)C(=O)N1CCN(c2ccccc2F)CC1 (stereo not drawn) the results were SmPrx2 inh >57, LT uptake inh inconclusive, AmpC det inh 15% and AmpC inh no det 4µM*[single pt active].
For C=CC(C)(C)c1[nH]c2ccccc2c1C1=C(O)C(=O)C(c2c[nH]c3c(CC=C(C)C)cccc23)=C(O)C1=O the results were SmPrx2 inh >11, LT uptake inh 25µM*, AmpC det inh inconclusive and AmpC inh no det inconclusive.
CCOc1ccccc1CNC(=O)c1cc2occc2n1C was read as SmPrx2 inh >57, LT uptake inh -28%, AmpC det inh inconclusive and AmpC inh no det 10µM*[single pt active].
COC(=O)CSc1nc2ccc(NC(=O)CSc3nnnn3Cc3ccccc3)cc2s1 was read as LT uptake inh 5µM*, AmpC det inh 0% and AmpC inh no det inconclusive.
`C[C@@]12CC[C@H]3[C@@H](CC=C4C[C@H](OS(=O)(=O)O)CC[C@]43C)[C@H]1CCC2=O` gave SmPrx2 inh >57, LT uptake inh inconclusive, AmpC det inh -1% and AmpC inh no det 5%.
For Brc1ccccc1CN1CCC(N2CCCCC2)CC1 the results were LT uptake inh 10µM*, AmpC det inh 6% and AmpC inh no det -20%.
For Nc1ccc(-c2ccc(N)c(O)c2)cc1O the results were LT uptake inh inconclusive, AmpC det inh 12% and AmpC inh no det 0.79µM*.
CCCC[C@@H]1C[C@H]1C(NP(=O)(c1ccccc1)c1ccccc1)c1ccc(Cl)cc1 (stereo partly drawn) was read as SmPrx2 inh >57, LT uptake inh -22%, AmpC det inh -6% and AmpC inh no det 21%.
Screening COc1ccc(-c2cc(CCCC(=O)NCCc3ccc(OC)cc3OC)no2)cc1 returned SmPrx2 inh >57, AmpC det inh 15% and AmpC inh no det 40%.
`c1ccc(-c2nc(N3CCCCCC3)c3ccccc3n2)nc1` gave LT uptake inh inconclusive, AmpC det inh 2% and AmpC inh no det 48%.
For CCOC(=O)CN1C(=O)C(=O)c2cccc(C)c21 the results were SmPrx2 inh >57, LT uptake inh -10%, AmpC det inh 8% and AmpC inh no det 4µM*[single pt active].
`CCCn1c(SCC(=O)NCc2ccco2)nc2c1c(=O)n(C)c(=O)n2C` gave SmPrx2 inh >57, LT uptake inh -12%, AmpC det inh 3% and AmpC inh no det 6%.
Screening C=CCSC1=N/C(=C\c2ccc3c(c2)OCO3)C(=O)S1 returned SmPrx2 inh >57, LT uptake inh 22%, AmpC det inh 3% and AmpC inh no det 4µM*.
COC(=O)[C@H](NC(=O)c1cc(-c2ccccc2)nc2ccccc12)c1ccccc1 was read as SmPrx2 inh >57, LT uptake inh 5µM*, AmpC det inh -1% and AmpC inh no det 34%.
CCOC(=O)N1CCN(c2c(NCCN3CCCCC3CC)c(=O)c2=O)CC1 (stereo not drawn) was read as SmPrx2 inh >57, LT uptake inh -9%, AmpC det inh 13% and AmpC inh no det 4µM*[single pt active].
`O=C(N/N=C\c1ccccc1O)c1ccccc1O` gave SmPrx2 inh >57, LT uptake inh inconclusive, AmpC det inh -1% and AmpC inh no det 16µM*.
COCCCNC(=O)CC1Oc2ccccc2NC1=O (stereo not drawn) was read as SmPrx2 inh >57, LT uptake inh inconclusive, AmpC det inh 8% and AmpC inh no det -9%.
`Cc1ccc2c(c1)NC(=O)C(CC(=O)NCc1ccc(F)cc1)O2` (stereo not drawn) gave SmPrx2 inh >57, LT uptake inh -6%, AmpC det inh 10% and AmpC inh no det inconclusive.
For CC1=C(C(=O)OCc2ccccc2)C(c2cccnc2)n2ncnc2N1 (stereo not drawn) the results were SmPrx2 inh >57, LT uptake inh 2%, AmpC det inh -2% and AmpC inh no det 6%.
For Cc1nc2ccc(S(=O)(=O)NC(C(=O)NCc3cccs3)C(C)C)cc2s1 (stereo not drawn) the results were SmPrx2 inh >57, LT uptake inh -13%, AmpC det inh 11% and AmpC inh no det 4µM*[single pt active].
